Assay results as given in PubChem BioAssay (EPA / NIEHS).
Calls of active or inactive are those of the source. Rule for the calls, unless noted: active = hit-call score of the fitted dose curve at least 0.9, where 1 is the maximum; inactive = score below 0.9.

Assays:
[1] = read-out: Protein phosphatase 2A (PPP2R4), PTPA (gene 5524); experiment: LTEA_HepaRG_PPP2R4: Life Technologies and Expression Analysis (LTEA) Assay for Protein phosphatase 2A (PPP2R4) using HepaRG (AID 2283522); conditions: mRNA level, 48 h; actives raise or lower the signal
In short: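 Using HepaRG cultures maintained in 0.5% DMSO, chemicals are tested 48 h at up to 100 uM in duplicate. Induction or suppression of PPP2R4 mRNA, measured by qRT-PCR, is fitted bidirectionally against the vehicle baseline.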

[2] = read-out: Phosphatase and tensin (PTEN), PTEN (gene 5728); experiment: LTEA_HepaRG_PTEN: Life Technologies and Expression Analysis (LTEA) Assay for Phosphatase and tensin (PTEN) using HepaRG (AID 2283523); conditions: mRNA level, 48 h; actives raise or lower the signal
In short: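 HepaRG, 48 h exposure, 8-pt half-log series from 100 uM top, 0.5% DMSO vehicle, duplicates. Readout: Fluidigm qRT-PCR of PTEN transcript; housekeeping normalization (ACTB, GAPDH, POLR2A). Gain or loss fitted relative to DMSO baseline.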

[3] = read-out: solute carrier (SLC22A1), SLC22A1 (gene 6580); experiment: LTEA_HepaRG_SLC22A1: Life Technologies and Expression Analysis (LTEA) Assay for solute carrier (SLC22A1) using HepaRG (AID 2283524); conditions: mRNA level, 48 h; actives raise or lower the signal;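 for AC50: differentiated human HepaRG liver cells in serum-free induction medium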
In short: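 qRT-PCR readout (TaqMan, Fluidigm arrays) of SLC22A1 transcript, normalized to three housekeeping genes; bidirectional curve fit relative to 0.5% DMSO vehicle. Differentiated human HepaRG cells, 48 h chemical exposure, top concentration 100 uM, half-log steps, eight points.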

[4] = read-out: Pyruvate Dehydrogenase Kinase 4 (PDK4), PDK4 (gene 5166); experiment: LTEA_HepaRG_PDK4: Life Technologies and Expression Analysis (LTEA) Assay for Pyruvate Dehydrogenase Kinase 4 (PDK4) using HepaRG (AID 2283525); conditions: mRNA level, 48 h; actives raise or lower the signal
In short: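 HepaRG (human liver line), 48 h chemical exposure, 8-pt half-log CRC top 100 uM, 0.5% DMSO vehicle, duplicates. Readout: TaqMan qRT-PCR of PDK4 mRNA, housekeeping-normalized; gain/loss fit relative to DMSO baseline.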

[5] = read-out: NAD(P)H dehydrogenase [quinone] 1 (NQO1), NQO1 (gene 1728); experiment: LTEA_HepaRG_NQO1: Life Technologies and Expression Analysis (LTEA) Assay for NAD(P)H dehydrogenase [quinone] 1 (NQO1) using HepaRG (AID 2283526); conditions: mRNA level, 48 h; actives raise or lower the signal
In short: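 In this assay, gene expression is read by qRT-PCR after 48 h exposure of HepaRG cells to eight concentrations (max 100 uM, half-log) in 0.5% DMSO. Each chemical runs in duplicate, and activity is scored relative to vehicle.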

[6] = read-out: succinate dehydrogenase complex iron sulfur subunit B (SDHB), SDHB (gene 6390); experiment: LTEA_HepaRG_SDHB: Life Technologies and Expression Analysis (LTEA) Assay for succinate dehydrogenase complex iron sulfur subunit B (SDHB) using HepaRG (AID 2283528); conditions: mRNA level, 48 h; actives raise or lower the signal
In short: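 A human HepaRG culture in serum-free induction medium received test chemicals for 48 h over an eight-point range capped at 100 uM. SDHB expression change was quantified by qRT-PCR.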

[7] = read-out: Signal transducer and activator of transcription 3 (Homo sapiens) (UniProt P40763); experiment: LTEA_HepaRG_STAT3: Life Technologies and Expression Analysis (LTEA) Assay for Signal transducer and activator of transcription (STAT3) using HepaRG (AID 2283529); conditions: mRNA level, 48 h; actives raise or lower the signal
In short: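 HepaRG, 48 h exposure, 8-pt half-log series (top 100 uM), 0.5% DMSO vehicle, duplicates. Readout: STAT3 transcript by Fluidigm qRT-PCR, housekeeping-normalized; bidirectional fit vs DMSO baseline.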

[8] = read-out: solute carrier (SLCO1B1), SLCO1B1 (gene 10599); experiment: LTEA_HepaRG_SLCO1B1: Life Technologies and Expression Analysis (LTEA) Assay for solute carrier (SLCO1B1) using HepaRG (AID 2283530); conditions: mRNA level, 48 h; actives raise or lower the signal
In short: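 HepaRG, serum-free induction medium, 48 h dosing, 8-pt half-log from 100 uM, 0.5% DMSO vehicle, duplicates. Readout: SLCO1B1 mRNA, qRT-PCR, ACTB/GAPDH/POLR2A normalization; up or down fit vs DMSO.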

[9] = read-out: sulfotransferase 2A1 (SULT2A1), SULT2A1 (gene 6822); experiment: LTEA_HepaRG_SULT2A1: Life Technologies and Expression Analysis (LTEA) Assay for sulfotransferase 2A1 (SULT2A1) using HepaRG (AID 2283531); conditions: mRNA level, 48 h; actives raise or lower the signal
In short: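 Transcript levels of SULT2A1, quantified by qRT-PCR and normalized to three housekeeping genes, serve as the readout. Human HepaRG cultures receive test chemicals for 48 h at up to 100 uM in half-log steps, with 0.5% DMSO vehicle.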

[10] = read-out: Transforming Growth Factor (TGFA), TGFA (gene 7039); experiment: LTEA_HepaRG_TGFA: Life Technologies and Expression Analysis (LTEA) Assay for Transforming Growth Factor (TGFA) using HepaRG (AID 2283532); conditions: mRNA level, 48 h; actives raise or lower the signal
In short: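 qRT-PCR read-out of TGFA transcript, normalized to three housekeeping genes, fitted bidirectionally against 0.5% DMSO baseline. Human HepaRG cultures received chemicals for 48 h at eight half-log concentrations, top 100 uM.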

[11] = read-out: Transforming Growth Factor (TGFB1), TGFB1 (gene 7040); experiment: LTEA_HepaRG_TGFB1: Life Technologies and Expression Analysis (LTEA) Assay for Transforming Growth Factor (TGFB1) Transporter using HepaRG (AID 2283533); conditions: mRNA level, 48 h; actives raise or lower the signal
In short: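 HepaRG, 48 h post-plating, switched to serum-free induction medium; chemicals 100 uM top, half-log, 8 pts, 0.5% DMSO, dup; 48 h exposure; RNA → Fluidigm TaqMan qRT-PCR; norm ACTB/GAPDH/POLR2A; bidirectional fit vs DMSO.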

[12] = read-out: Tumor necrosis factor receptor 1 (TNFRSF1A), TNFRSF1A (gene 7132); experiment: LTEA_HepaRG_TNFRSF1A: Life Technologies and Expression Analysis (LTEA) Assay for Tumor necrosis factor receptor 1 (TNFRSF1A) using HepaRG (AID 2283535); conditions: mRNA level, 48 h; actives raise or lower the signal
In short: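 Read-out is TNFRSF1A transcript level by TaqMan qRT-PCR, normalized to three housekeeping genes, scored as gain or loss of signal versus 0.5% DMSO. Human HepaRG cells received test chemicals for 48 h at up to 100 uM (half-log series).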

[13] = read-out: Cellular tumor antigen p53 (Homo sapiens) (UniProt P04637); experiment: LTEA_HepaRG_TP53: Life Technologies and Expression Analysis (LTEA) Assay for Tumor Protein P53 (TP53) using HepaRG (AID 2283537); conditions: mRNA level, 48 h; actives raise or lower the signal
In short: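 Gain or loss of TP53 mRNA signal is scored relative to 0.5% DMSO after 48 h chemical treatment of HepaRG liver cells, tested in duplicate at eight half-log concentrations up to 100 uM.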

[14] = read-out: UDP glucuronosyltransferase (UGT1A1), UGT1A1 (gene 54658); experiment: LTEA_HepaRG_UGT1A1: Life Technologies and Expression Analysis (LTEA) Assay for UDP glucuronosyltransferase (UGT1A1) using HepaRG (AID 2283538); conditions: mRNA level, 48 h; actives raise or lower the signal
In short: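 mRNA induction or loss of UGT1A1, by TaqMan qRT-PCR, in duplicate HepaRG wells after 48 h exposure to half-log dilutions topping at 100 uM; DMSO (0.5%) served as baseline.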

[15] = read-out: UDP glucuronosyltransferase (UGT1A6), UGT1A6 (gene 54578); experiment: LTEA_HepaRG_UGT1A6: Life Technologies and Expression Analysis (LTEA) Assay for UDP glucuronosyltransferase (UGT1A6) using HepaRG (AID 2283539); conditions: mRNA level, 48 h; actives raise or lower the signal
In short: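 HepaRG, 48 h post-plating switch to serum-free induction medium; chemical 48 h, 100 uM top, half-log x8, duplicate, 0.5% DMSO. Phenobarbital 1mM induction control. UGT1A6 mRNA by TaqMan qRT-PCR; gain/loss fit vs DMSO.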

[16] = read-out: X-box binding protein 1 (XBP1), XBP1 (gene 7494); experiment: LTEA_HepaRG_XBP1: Life Technologies and Expression Analysis (LTEA) Assay for X-box binding protein 1 (XBP1) using HepaRG (AID 2283540); conditions: mRNA level, 48 h; actives raise or lower the signal
In short: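 Transcript levels of XBP1, measured by qRT-PCR and normalised to three housekeeping genes, were fitted bidirectionally relative to 0.5% DMSO controls. Human HepaRG cells received eight-point half-log dilutions from 100 uM for 48 h.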

[17] = LTEA_HepaRG_LDH_cytotoxicity: Cytotoxicity Assessment in the Life Technologies and Expression Analysis (LTEA) Assay (AID 2283563; active = hit-call score of the fitted dose curve at least 0.9, where 1 is the maximum;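 for AC50: LDH activity released into spent culture medium as a marker of cell death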)
In short: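 Cells were thawed and plated for 48 h. Medium was then replaced with serum-free induction medium. Chemicals (8 half-log points, maximum 100 uM, 0.5% DMSO) were added in duplicate for 48 h, after which spent medium was assayed for LDH.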

[18] = read-out: Thyroid Hormone Responsive (THRSP), THRSP (gene 7069); experiment: LTEA_HepaRG_THRSP: Life Technologies and Expression Analysis (LTEA) Assay for Thyroid Hormone Responsive (THRSP) using HepaRG (AID 2283536); conditions: mRNA level, 48 h; actives raise or lower the signal
In short: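 qRT-PCR read-out (Fluidigm TaqMan), housekeeping-normalized (ACTB/GAPDH/POLR2A). HepaRG, 48 h chemical exposure, 8-pt half-log series from 100 uM in 0.5% DMSO, duplicates. Bidirectional curve fit vs 0.5% DMSO baseline.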

[19] = read-out: TIMP1, TIMP1 (gene 7076); experiment: LTEA_HepaRG_TIMP1: Life Technologies and Expression Analysis (LTEA) Assay for TIMP1 using HepaRG (AID 2283534); conditions: mRNA level, 48 h; actives raise or lower the signal
In short: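 Readout is TIMP1 mRNA level measured by qRT-PCR and normalized to three housekeeping genes. Human HepaRG cells were treated for 48 h in duplicate at eight concentrations up to 100 uM (0.5% DMSO); gain or loss fitted against DMSO.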

Measured: AC50

Sequence of Cellular tumor antigen p53 (Homo sapiens) (P04637 whole entry, looked up): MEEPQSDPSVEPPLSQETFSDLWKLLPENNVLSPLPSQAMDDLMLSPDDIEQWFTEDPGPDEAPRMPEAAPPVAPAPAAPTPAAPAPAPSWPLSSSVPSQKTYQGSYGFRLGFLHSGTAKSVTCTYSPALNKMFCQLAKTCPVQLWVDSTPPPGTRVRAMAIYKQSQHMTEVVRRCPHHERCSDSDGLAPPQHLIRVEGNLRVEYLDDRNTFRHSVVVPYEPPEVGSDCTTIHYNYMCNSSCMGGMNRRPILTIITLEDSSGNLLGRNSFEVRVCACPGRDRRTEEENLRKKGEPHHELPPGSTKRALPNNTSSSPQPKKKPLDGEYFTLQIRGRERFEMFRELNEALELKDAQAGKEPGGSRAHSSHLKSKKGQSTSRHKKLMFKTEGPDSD
Sequence of Signal transducer and activator of transcription 3 (Homo sapiens) (P40763 whole entry, looked up): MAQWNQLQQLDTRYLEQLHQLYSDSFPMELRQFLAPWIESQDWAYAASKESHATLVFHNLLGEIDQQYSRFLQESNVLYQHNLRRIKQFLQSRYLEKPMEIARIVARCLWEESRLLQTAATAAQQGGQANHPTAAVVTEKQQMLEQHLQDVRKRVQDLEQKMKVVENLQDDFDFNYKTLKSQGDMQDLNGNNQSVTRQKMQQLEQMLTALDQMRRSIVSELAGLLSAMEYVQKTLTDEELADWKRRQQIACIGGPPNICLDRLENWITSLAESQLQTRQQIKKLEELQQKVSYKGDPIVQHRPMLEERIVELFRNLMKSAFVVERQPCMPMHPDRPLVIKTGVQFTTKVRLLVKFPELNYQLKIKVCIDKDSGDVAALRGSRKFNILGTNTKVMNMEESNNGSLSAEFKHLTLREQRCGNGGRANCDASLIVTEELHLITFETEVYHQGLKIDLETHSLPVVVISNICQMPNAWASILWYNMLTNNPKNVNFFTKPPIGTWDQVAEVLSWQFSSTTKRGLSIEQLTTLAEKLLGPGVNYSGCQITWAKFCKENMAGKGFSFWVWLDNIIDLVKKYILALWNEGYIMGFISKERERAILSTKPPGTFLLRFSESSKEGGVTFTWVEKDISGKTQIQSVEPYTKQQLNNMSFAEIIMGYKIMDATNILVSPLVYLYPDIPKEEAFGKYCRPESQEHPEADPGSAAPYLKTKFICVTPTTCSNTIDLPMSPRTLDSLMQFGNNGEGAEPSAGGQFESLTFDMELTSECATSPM

OCCO
active: [13] 9.97 µM
not listed: [18] | [19]
inactive: all other assays above

CC(O)CC(C)(C)O (centres undefined)
not listed: [11] | [14] | [18] | [19]
inactive: all other assays above

CC/C(=C(/CC)c1ccc(O)cc1)c1ccc(O)cc1
inactive: [5] | [8] | [13]
active: [1] 85.4 µM | [2] 93.8 µM | [3] 75.7 µM | [4] 80.1 µM | [6] 50 µM | [7] 90.8 µM | [9] 93.7 µM | [10] 81.3 µM | [12] 93.8 µM | [18] 21.7 µM | [15] 76.7 µM | [16] 89.9 µM | [17] 89.2 µM

CN(C[C@@H](CC[N+]12CCC(C3CCCCC3)(CC1)CC2)c1ccc(Cl)c(Cl)c1)C(=O)c1cc(C(F)(F)F)cc(C(F)(F)F)c1
active: [1] 76.2 µM | [2] 71.1 µM | [3] 22.4 µM | [4] 82.4 µM | [6] 68.8 µM | [8] 33.9 µM | [9] 68 µM | [10] 50 µM | [18] 4.72 µM | [15] 1.66 µM | [17] 26.6 µM
inactive: [5] | [7] | [12] | [13] | [16]

CCCCCCCCCCCCO
not listed: [11] | [14] | [18]
inactive: all other assays above

O=C=NCCCCCCN=C=O
not listed: [11] | [14] | [19]
inactive: all other assays above

NC(=O)c1nc(-c2cccc(-c3cc(F)ccc3OCC(F)(F)C(F)(F)F)c2)n[nH]1
active: [2] 80.5 µM | [3] 15.8 µM | [5] 78.2 µM | [10] 91.2 µM | [19] 83.2 µM | [14] 15.8 µM | [15] 50 µM | [17] 76.1 µM
not listed: [11]
inactive: all other assays above
